# Reference: the supplement of paper PMC9794691
# Key:
# [1] = test system: H1975; experiment: area under confluence curve of compound monotherapy; compare to DMSO control AUC of the same experiment (AUC (confluence x time, arbitrary))
# Procedure, shortened: (§1)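 EGFR-mutant adenocarcinoma lines (RPMI 1640, 10% FBS, 37 °C, 5% CO2) were seeded at 20,000–30,000 cells/well in 48-well plates and next day given test compound alone at one dose (highest with <50% parental inhibition, or 1 uM), refreshed after PBS washes every 3–4 days, then drug-free from DTP stage (10–21 days). IncuCyte confluence was tracked until EGFR-inhibitor-only wells regrew. Area under the confluence curve came from Prism (median of triplicates where run), beside same-experiment vehicle AUC.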
# [2] = test system: HCC2279; experiment: as above; conditions: DMSO control AUC in same experiment: 14404
# Procedure, shortened: as §1
# [3] = test system: HCC2935; experiment: as above; conditions: DMSO control AUC in same experiment: 19215
# Procedure, shortened: as §1
# [4] = test system: HCC4006; experiment: as above; conditions: DMSO control AUC in same experiment: 18415
# Procedure, shortened: as §1
# [5] = test system: HCC827; experiment: as above; conditions: DMSO control AUC in same experiment: 21320
# Procedure, shortened: as §1
# [6] = test system: II-18; experiment: as above; conditions: DMSO control AUC in same experiment: 11834
# Procedure, shortened: as §1
# [7] = test system: H1975; experiment: area under confluence curve of osimertinib + compound combination regimen (DTP regrowth); compare to osimertinib-only DTP control AUC of the same experiment (AUC (confluence x time, arbitrary))
# Procedure, shortened: (§2)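 The area under the IncuCyte confluence–time curve, calculated in Prism and taken as the median of triplicates where available, is the value reported. It was measured in EGFR-mutant NSCLC lines that received the EGFR inhibitor either alone, followed by a test compound, or together with a fixed-dose test compound until the persister stage (10–21 days) and then drug-free medium. Medium was refreshed every 3–4 days until the inhibitor-only wells were confluent again.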
# [8] = test system: HCC2279; experiment: as above
# Procedure, shortened: as §2
# [9] = test system: HCC2935; experiment: as above
# Procedure, shortened: as §2
# [10] = test system: HCC4006; experiment: as above
# Procedure, shortened: as §2
# [11] = test system: HCC827; experiment: as above
# Procedure, shortened: as §2
# [12] = test system: II-18; experiment: as above
# Procedure, shortened: as §2
compound,measurement,setting,value
C[C@@H](Oc1cc(-c2cnn(C3CCNCC3)c2)cnc1N)c1c(Cl)ccc(F)c1Cl [Crizotinib],area under confluence curve,"[1]; 1000 nM, DMSO control AUC in same experiment: 15857",9870
same,area under confluence curve,[2]; 1000 nM,13900
same,area under confluence curve,[3]; 1000 nM,19300
same,area under confluence curve,[4]; 1000 nM,16500
same,area under confluence curve,[5]; 1000 nM,19500
same,area under confluence curve,[6]; 1000 nM,6690
NC1(C(=O)N[C@@H](CCO)c2ccc(Cl)cc2)CCN(c2nc[nH]c3nccc2-3)CC1 [Capivasertib] + C=CC(=O)Nc1cc(Nc2nccc(-c3cn(C)c4ccccc34)n2)c(OC)cc1N(C)CCN(C)C [osimertinib],area under confluence curve,"[7]; test compound dose 300 nM, dosing schedule: sequential, osimertinib-only DTP control AUC in same experiment: 9919, DMSO control AUC in same experiment: 26010",1840
same,area under confluence curve,"[7]; test compound dose 300 nM, dosing schedule: upfront, osimertinib-only DTP control AUC in same experiment: 15327, DMSO control AUC in same experiment: 26010",3990
same,area under confluence curve,"[8]; test compound dose 300 nM, dosing schedule: sequential, osimertinib-only DTP control AUC in same experiment: 20224, DMSO control AUC in same experiment: 29252",13700
same,area under confluence curve,"[8]; test compound dose 300 nM, dosing schedule: upfront, osimertinib-only DTP control AUC in same experiment: 43517, DMSO control AUC in same experiment: 29252",38900
same,area under confluence curve,"[9]; test compound dose 300 nM, dosing schedule: sequential, osimertinib-only DTP control AUC in same experiment: 9121, DMSO control AUC in same experiment: 11459",5940
same,area under confluence curve,"[9]; test compound dose 300 nM, dosing schedule: upfront, osimertinib-only DTP control AUC in same experiment: 12748, DMSO control AUC in same experiment: 11459",10300
same,area under confluence curve,"[10]; test compound dose 300 nM, dosing schedule: sequential, osimertinib-only DTP control AUC in same experiment: 22375, DMSO control AUC in same experiment: 16794",17000
same,area under confluence curve,"[10]; test compound dose 300 nM, dosing schedule: upfront, osimertinib-only DTP control AUC in same experiment: 24440, DMSO control AUC in same experiment: 16794",12500
same,area under confluence curve,"[11]; test compound dose 300 nM, dosing schedule: sequential, osimertinib-only DTP control AUC in same experiment: 8266, DMSO control AUC in same experiment: 27404",5490
same,area under confluence curve,"[11]; test compound dose 300 nM, dosing schedule: upfront, osimertinib-only DTP control AUC in same experiment: 13929, DMSO control AUC in same experiment: 27404",9340
same,area under confluence curve,"[12]; test compound dose 300 nM, dosing schedule: sequential, osimertinib-only DTP control AUC in same experiment: 3520, DMSO control AUC in same experiment: 13556",3590
same,area under confluence curve,"[12]; test compound dose 300 nM, dosing schedule: upfront, osimertinib-only DTP control AUC in same experiment: 6532, DMSO control AUC in same experiment: 13556",2040
CN(C)CCCOc1ccc(-c2ccc3ncc4c(c3c2)n(C2CCOCC2)c(=O)n4C)cn1,area under confluence curve,"[1]; 300 nM, DMSO control AUC in same experiment: 26223",22300
same,area under confluence curve,[2]; 300 nM,14100
same,area under confluence curve,[3]; 300 nM,21000
same,area under confluence curve,[4]; 300 nM,20100
same,area under confluence curve,[5]; 300 nM,20700
same,area under confluence curve,[6]; 300 nM,12300
Cn1cnc2c(F)c(Nc3ccc(Br)cc3Cl)c(C(=O)NOCCO)cc21 [Selumetinib] + C=CC(=O)Nc1cc(Nc2nccc(-c3cn(C)c4ccccc34)n2)c(OC)cc1N(C)CCN(C)C [osimertinib],area under confluence curve,"[7]; test compound dose 300 nM, dosing schedule: sequential, osimertinib-only DTP control AUC in same experiment: 12533, DMSO control AUC in same experiment: 14522",2580
same,area under confluence curve,"[7]; test compound dose 300 nM, dosing schedule: upfront, osimertinib-only DTP control AUC in same experiment: 18969, DMSO control AUC in same experiment: 14522",10100
same,area under confluence curve,"[8]; test compound dose 300 nM, dosing schedule: sequential, osimertinib-only DTP control AUC in same experiment: 15997, DMSO control AUC in same experiment: 40085",8900
same,area under confluence curve,"[8]; test compound dose 300 nM, dosing schedule: upfront, osimertinib-only DTP control AUC in same experiment: 28057, DMSO control AUC in same experiment: 40085",9080
same,area under confluence curve,"[9]; test compound dose 300 nM, dosing schedule: sequential, osimertinib-only DTP control AUC in same experiment: 7139, DMSO control AUC in same experiment: 15413",12800
same,area under confluence curve,"[9]; test compound dose 300 nM, dosing schedule: upfront, osimertinib-only DTP control AUC in same experiment: 19044, DMSO control AUC in same experiment: 15413",9550
same,area under confluence curve,"[10]; test compound dose 300 nM, dosing schedule: sequential, osimertinib-only DTP control AUC in same experiment: 14882, DMSO control AUC in same experiment: 10921",9590
same,area under confluence curve,"[10]; test compound dose 300 nM, dosing schedule: upfront, osimertinib-only DTP control AUC in same experiment: 18913, DMSO control AUC in same experiment: 10921",11700
same,area under confluence curve,"[11]; test compound dose 300 nM, dosing schedule: sequential, osimertinib-only DTP control AUC in same experiment: 18675, DMSO control AUC in same experiment: 48895",11400
same,area under confluence curve,"[11]; test compound dose 300 nM, dosing schedule: upfront, osimertinib-only DTP control AUC in same experiment: 25542, DMSO control AUC in same experiment: 48895",11100
same,area under confluence curve,"[12]; test compound dose 300 nM, dosing schedule: sequential, osimertinib-only DTP control AUC in same experiment: 21014, DMSO control AUC in same experiment: 18482",16200
same,area under confluence curve,"[12]; test compound dose 300 nM, dosing schedule: upfront, osimertinib-only DTP control AUC in same experiment: 27084, DMSO control AUC in same experiment: 18482",14400
COC(=O)c1ccc([C@H]2c3[nH]c4ccccc4c3C[C@H](C(=O)OC)N2C(=O)CCl)cc1 + C=CC(=O)Nc1cc(Nc2nccc(-c3cn(C)c4ccccc34)n2)c(OC)cc1N(C)CCN(C)C [osimertinib],area under confluence curve,"[7]; test compound dose 100 nM, dosing schedule: sequential, osimertinib-only DTP control AUC in same experiment: 9919, DMSO control AUC in same experiment: 26010",7660
same,area under confluence curve,"[7]; test compound dose 100 nM, dosing schedule: upfront, osimertinib-only DTP control AUC in same experiment: 15327, DMSO control AUC in same experiment: 26010",13400
same,area under confluence curve,"[8]; test compound dose 100 nM, dosing schedule: sequential, osimertinib-only DTP control AUC in same experiment: 11520, DMSO control AUC in same experiment: 9426",13900
same,area under confluence curve,"[8]; test compound dose 100 nM, dosing schedule: upfront, osimertinib-only DTP control AUC in same experiment: 21942, DMSO control AUC in same experiment: 9426",20100
same,area under confluence curve,"[9]; test compound dose 100 nM, dosing schedule: sequential, osimertinib-only DTP control AUC in same experiment: 9121, DMSO control AUC in same experiment: 11459",5900
same,area under confluence curve,"[9]; test compound dose 100 nM, dosing schedule: upfront, osimertinib-only DTP control AUC in same experiment: 12748, DMSO control AUC in same experiment: 11459",6780
same,area under confluence curve,"[10]; test compound dose 100 nM, dosing schedule: sequential, osimertinib-only DTP control AUC in same experiment: 19238, DMSO control AUC in same experiment: 16638",19000
same,area under confluence curve,"[10]; test compound dose 100 nM, dosing schedule: upfront, osimertinib-only DTP control AUC in same experiment: 21234, DMSO control AUC in same experiment: 16638",21000
same,area under confluence curve,"[11]; test compound dose 100 nM, dosing schedule: sequential, osimertinib-only DTP control AUC in same experiment: 25096, DMSO control AUC in same experiment: 35394",6740
same,area under confluence curve,"[11]; test compound dose 100 nM, dosing schedule: upfront, osimertinib-only DTP control AUC in same experiment: 27382, DMSO control AUC in same experiment: 35394",27100
same,area under confluence curve,"[12]; test compound dose 100 nM, dosing schedule: sequential, osimertinib-only DTP control AUC in same experiment: 3520, DMSO control AUC in same experiment: 13556",183
same,area under confluence curve,"[12]; test compound dose 100 nM, dosing schedule: upfront, osimertinib-only DTP control AUC in same experiment: 6532, DMSO control AUC in same experiment: 13556",1800
